# The supplement of paper PMC10849652
# Of roughly 7,900 targets only a part is listed; those with a hit were picked by preference. About 0.6% of all pairs of compound and target were hits. Values without a mark were called inactive.
# Assays:
# Experiment in all cases: log2 fold change, soluble protein after heating vs DMSO (PISA); higher = thermal stabilisation; K562 cells, 10 uM, 30 min; active = over 0.2 and 3.5 SD of the protein, either way, in both replicates (recomputed)
# [1] = compound: CC1=C(C=C(C=C1)NC(=O)C2=CC(=CC=C2)C(C)(C)C#N)NC3=CC4=C(C=C3)N=CN(C4=O)C
# Outline: (§1)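 Aliquots of K562 cells (2×10^6 cells/mL) treated with 10 μM compound for 30 min were heated for 3 min over 48°C-58°C. After pooling and extraction in PBS with 0.5% NP-40 at 4°C, soluble protein from a 21,000xg, 90 min spin was quantified by TMTpro 16plex LC-MS/MS with channel sums equalised. Thermal stability is expressed against control samples, from duplicates, as a log2 fold change.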
# [2] = compound: CC1=C(C=C(C=C1)NC(=O)C2=CC(=CC=C2)N(C)C)NC(=O)C3=CC=C(C=C3)O
# Outline: as §1
# [3] = compound: CC1=CC=C(C=C1)SC2=C3C=C(SC3=CN=C2)C(=O)N
# Outline: as §1
# [4] = compound: CC1=NC(=CC=C1)C2=C(N=C(N2)C(C)(C)C)C3=CC4=NC=CN=C4C=C3
# Outline: as §1
# Nexturastat A = compound: CCCCN(Cc1ccc(C(=O)NO)cc1)C(=O)Nc1ccccc1 [Nexturastat A]
# Outline: as §1
# vemurafenib = compound: CCCS(=O)(=O)Nc1ccc(F)c(C(=O)c2c[nH]c3ncc(-c4ccc(Cl)cc4)cc23)c1F [vemurafenib]
# Outline: as §1
# [5] = compound: CCCS(=O)(=O)Nc1ccc(F)c(C(=O)c2c[nH]c3ncc(Cl)cc23)c1F
# Outline: as §1
# [6] = compound: CCCc1cc(C)[nH]c(=O)c1CNC(=O)c1cc(-c2ccnc(N3CCN(C)CC3)c2)cc2c1cnn2C(C)C
# Outline: as §1
# givinostat = compound: CCN(CC)Cc1ccc2cc(COC(=O)Nc3ccc(C(=O)NO)cc3)ccc2c1 [givinostat]
# Outline: as §1
# barasertib = compound: CCN(CCCOc1ccc2c(Nc3cc(CC(=O)Nc4cccc(F)c4)[nH]n3)ncnc2c1)CCOP(=O)(O)O [barasertib]
# Outline: as §1
# UniProt Q01974, sequence (Q01974 whole entry, looked up): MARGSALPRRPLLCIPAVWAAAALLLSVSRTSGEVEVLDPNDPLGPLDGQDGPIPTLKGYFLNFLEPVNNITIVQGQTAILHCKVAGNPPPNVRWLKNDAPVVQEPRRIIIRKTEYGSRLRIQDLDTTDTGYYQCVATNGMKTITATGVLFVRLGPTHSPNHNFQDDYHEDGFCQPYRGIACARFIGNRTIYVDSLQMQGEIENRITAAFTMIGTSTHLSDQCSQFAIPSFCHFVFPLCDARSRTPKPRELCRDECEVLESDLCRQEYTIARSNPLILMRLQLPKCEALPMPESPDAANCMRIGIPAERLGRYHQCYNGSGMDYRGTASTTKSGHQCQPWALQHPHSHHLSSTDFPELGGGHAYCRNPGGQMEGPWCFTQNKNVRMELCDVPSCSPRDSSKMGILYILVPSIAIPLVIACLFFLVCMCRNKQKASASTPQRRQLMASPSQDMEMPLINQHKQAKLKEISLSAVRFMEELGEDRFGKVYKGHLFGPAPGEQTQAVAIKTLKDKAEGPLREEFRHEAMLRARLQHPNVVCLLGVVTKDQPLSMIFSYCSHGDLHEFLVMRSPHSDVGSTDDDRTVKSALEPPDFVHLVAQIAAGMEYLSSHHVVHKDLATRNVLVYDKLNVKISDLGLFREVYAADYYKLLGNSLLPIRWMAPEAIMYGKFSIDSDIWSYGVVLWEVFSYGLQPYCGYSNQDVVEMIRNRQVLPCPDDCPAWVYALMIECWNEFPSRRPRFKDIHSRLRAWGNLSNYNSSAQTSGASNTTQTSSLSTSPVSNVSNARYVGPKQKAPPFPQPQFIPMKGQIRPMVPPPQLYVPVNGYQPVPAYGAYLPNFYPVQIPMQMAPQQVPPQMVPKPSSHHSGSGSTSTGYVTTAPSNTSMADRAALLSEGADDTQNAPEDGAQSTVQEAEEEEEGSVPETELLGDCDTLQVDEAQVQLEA
# UniProt O95059, sequence (O95059 whole entry, looked up): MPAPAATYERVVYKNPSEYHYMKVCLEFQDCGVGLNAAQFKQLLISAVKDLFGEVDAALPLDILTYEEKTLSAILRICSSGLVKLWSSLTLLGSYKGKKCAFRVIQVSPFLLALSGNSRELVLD
# UniProt O75116, sequence (O75116 whole entry, looked up): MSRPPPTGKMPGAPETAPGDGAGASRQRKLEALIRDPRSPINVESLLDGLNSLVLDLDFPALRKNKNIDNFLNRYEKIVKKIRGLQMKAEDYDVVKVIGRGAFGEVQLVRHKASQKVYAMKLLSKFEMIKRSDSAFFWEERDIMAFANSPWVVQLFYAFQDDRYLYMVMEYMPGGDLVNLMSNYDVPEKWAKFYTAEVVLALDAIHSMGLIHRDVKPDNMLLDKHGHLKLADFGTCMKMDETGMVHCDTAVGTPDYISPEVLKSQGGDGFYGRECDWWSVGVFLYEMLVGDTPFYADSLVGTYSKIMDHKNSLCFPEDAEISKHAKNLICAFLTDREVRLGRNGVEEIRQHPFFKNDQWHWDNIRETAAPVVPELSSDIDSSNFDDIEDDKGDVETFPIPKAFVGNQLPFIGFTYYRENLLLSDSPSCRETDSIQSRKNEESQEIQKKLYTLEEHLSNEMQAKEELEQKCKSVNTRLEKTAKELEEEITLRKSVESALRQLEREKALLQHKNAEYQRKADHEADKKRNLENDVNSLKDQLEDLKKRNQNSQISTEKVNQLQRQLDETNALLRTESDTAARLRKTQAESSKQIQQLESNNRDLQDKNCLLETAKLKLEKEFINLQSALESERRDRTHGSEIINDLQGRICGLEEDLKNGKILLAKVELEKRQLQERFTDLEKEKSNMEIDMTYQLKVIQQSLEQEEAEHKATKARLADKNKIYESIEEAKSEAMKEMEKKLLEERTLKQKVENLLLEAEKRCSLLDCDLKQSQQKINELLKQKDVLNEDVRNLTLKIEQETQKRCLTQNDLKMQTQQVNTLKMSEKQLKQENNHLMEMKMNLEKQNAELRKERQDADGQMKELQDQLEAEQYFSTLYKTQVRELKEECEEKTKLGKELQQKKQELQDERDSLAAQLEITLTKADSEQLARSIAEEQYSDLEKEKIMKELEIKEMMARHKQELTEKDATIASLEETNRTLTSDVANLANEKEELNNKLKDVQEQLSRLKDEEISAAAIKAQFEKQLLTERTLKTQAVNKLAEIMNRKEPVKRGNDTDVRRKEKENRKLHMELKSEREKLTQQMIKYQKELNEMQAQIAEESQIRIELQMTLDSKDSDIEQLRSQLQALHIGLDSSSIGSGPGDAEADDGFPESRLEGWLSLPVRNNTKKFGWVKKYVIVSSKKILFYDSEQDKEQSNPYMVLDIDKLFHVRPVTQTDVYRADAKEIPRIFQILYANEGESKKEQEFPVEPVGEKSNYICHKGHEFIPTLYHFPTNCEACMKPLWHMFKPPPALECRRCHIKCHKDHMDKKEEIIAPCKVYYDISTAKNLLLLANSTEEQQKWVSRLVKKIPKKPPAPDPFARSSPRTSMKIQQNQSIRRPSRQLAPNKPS
# UniProt Q99961, sequence (Q99961 whole entry, looked up): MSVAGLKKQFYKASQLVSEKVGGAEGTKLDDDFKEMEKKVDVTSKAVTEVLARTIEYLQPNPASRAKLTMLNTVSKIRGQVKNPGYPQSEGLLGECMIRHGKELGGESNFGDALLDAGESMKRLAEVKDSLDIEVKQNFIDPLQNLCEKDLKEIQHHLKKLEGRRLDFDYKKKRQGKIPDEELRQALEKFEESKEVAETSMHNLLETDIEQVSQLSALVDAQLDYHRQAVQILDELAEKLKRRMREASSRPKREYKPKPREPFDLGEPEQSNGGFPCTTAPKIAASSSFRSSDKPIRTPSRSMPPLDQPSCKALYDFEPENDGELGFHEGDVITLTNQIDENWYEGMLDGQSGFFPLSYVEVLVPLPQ
# UniProt Q53H47, sequence (Q53H47 whole entry, looked up): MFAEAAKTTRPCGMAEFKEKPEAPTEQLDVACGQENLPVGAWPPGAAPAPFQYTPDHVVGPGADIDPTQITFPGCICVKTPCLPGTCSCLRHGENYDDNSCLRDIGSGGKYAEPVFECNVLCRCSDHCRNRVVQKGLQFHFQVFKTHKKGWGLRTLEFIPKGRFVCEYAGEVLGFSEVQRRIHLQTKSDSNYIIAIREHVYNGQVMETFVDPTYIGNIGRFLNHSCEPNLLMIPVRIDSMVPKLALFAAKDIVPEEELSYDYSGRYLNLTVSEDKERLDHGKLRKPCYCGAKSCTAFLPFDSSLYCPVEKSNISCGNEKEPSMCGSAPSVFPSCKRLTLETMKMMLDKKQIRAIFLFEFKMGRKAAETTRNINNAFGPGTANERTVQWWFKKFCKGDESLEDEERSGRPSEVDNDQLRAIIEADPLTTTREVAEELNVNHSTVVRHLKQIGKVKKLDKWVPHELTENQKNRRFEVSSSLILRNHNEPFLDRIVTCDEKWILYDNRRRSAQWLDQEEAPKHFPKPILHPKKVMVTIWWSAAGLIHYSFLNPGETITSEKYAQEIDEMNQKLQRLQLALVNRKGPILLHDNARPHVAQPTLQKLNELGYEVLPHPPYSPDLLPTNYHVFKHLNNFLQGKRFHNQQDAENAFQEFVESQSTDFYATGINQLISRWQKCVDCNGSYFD
# UniProt P62070, sequence (P62070 whole entry, looked up): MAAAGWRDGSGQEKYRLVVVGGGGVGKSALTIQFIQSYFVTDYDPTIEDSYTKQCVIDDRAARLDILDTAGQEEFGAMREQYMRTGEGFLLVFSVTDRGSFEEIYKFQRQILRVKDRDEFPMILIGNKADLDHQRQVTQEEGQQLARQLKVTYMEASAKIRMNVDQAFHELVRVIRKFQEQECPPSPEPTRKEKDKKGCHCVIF
# UniProt Q15758, sequence (Q15758 whole entry, looked up): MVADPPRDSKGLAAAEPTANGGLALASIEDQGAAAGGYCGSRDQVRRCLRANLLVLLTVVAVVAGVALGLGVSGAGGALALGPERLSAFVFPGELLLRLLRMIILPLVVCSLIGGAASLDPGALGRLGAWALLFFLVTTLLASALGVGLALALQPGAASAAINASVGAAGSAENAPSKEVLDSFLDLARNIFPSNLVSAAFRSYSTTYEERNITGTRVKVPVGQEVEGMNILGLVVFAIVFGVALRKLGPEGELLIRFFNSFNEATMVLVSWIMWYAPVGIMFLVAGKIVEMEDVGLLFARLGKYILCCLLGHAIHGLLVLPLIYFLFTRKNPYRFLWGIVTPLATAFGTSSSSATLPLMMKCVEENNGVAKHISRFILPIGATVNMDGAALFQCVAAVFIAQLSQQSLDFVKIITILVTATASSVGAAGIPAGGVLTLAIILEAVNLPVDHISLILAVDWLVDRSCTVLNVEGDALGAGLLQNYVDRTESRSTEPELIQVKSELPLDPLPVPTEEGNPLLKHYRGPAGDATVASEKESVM
# UniProt P61586, sequence (P61586 whole entry, looked up): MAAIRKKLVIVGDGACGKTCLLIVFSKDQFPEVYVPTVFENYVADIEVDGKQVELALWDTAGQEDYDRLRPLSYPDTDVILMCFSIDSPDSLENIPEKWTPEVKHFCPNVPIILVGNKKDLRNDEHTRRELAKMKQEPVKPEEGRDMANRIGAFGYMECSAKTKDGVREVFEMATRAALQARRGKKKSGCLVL
# UniProt P51151, sequence (P51151 whole entry, looked up): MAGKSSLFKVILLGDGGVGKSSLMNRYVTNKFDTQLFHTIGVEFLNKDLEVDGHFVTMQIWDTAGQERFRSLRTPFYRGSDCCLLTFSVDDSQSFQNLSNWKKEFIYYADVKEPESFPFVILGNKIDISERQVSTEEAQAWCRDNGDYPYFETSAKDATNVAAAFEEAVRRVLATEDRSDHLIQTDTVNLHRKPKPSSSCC
# UniProt O14796, sequence (O14796 whole entry, looked up): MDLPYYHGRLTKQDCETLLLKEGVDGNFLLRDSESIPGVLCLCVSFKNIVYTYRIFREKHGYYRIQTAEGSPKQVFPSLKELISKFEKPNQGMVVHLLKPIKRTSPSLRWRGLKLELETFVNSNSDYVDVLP
Target,log2 fold change [1],log2 fold change [2],log2 fold change [3],log2 fold change [4],log2 fold change (Nexturastat A),log2 fold change (vemurafenib),log2 fold change [5],log2 fold change [6],log2 fold change (givinostat),log2 fold change (barasertib)
RTF2 (UniProt Q9BY42),0,-0.028,0.019,0.04,0.004,0.129,0.044,-0.019,0.017,0.072
RPS27A (UniProt P62979),-0.023,-0.011,-0.179,-0.075,0.368,-0.126,-0.224,0.152,-0.109,-0.119
SCAF11 (UniProt Q99590),-0.089,0.154,-0.079,-0.275,0.003,-0.158,-0.031,0.035,-0.034,0.165
RBM25 (UniProt P49756),-0.032,0.017,-0.007,-0.074,0.02,0.019,0,-0.093,0.202,0.035
SH3GL1 (UniProt Q99961),0.022,-0.077,0.06,0.021,0.141,0.1,0.1,0.037,0.024,0.084
RIPK1 (UniProt Q13546),0.101,-0.043,-0.002,-0.178,0.109,0.054,0.135,0.092,0.094,0.085
ROCK1 (UniProt Q13464),0.003,-0.073,-0.016,-0.037,0.093,0.052,0.036,-0.019,0.031,0.021
SEC24A (UniProt O95486),0.025,-0.089,0,0.012,-0.04,0.023,0.051,0.08,0.072,0.006
RPS12 (UniProt P25398),0.036,0.006,-0.013,-0.027,0.038,-0.057,-0.035,0.073,-0.035,-0.059
RB1CC1 (UniProt Q8TDY2),-0.061,-0.005,0.025,-0.031,0.161,-0.022,-0.034,0.147,0.102,-0.008
RPP14 (UniProt O95059),0.086,0.01,-0.031,-0.015,0.129,-0.004,0.004,-0.037,-0.116,-0.087
RBM26 isoform 3 (UniProt Q5T8P6),0.017,–,–,–,–,–,–,–,–,–
ROCK2 (UniProt O75116),0.009,-0.044,-0.037,0.02,-0.004,0.034,-0.005,-0.06,0.055,0.027
RB1 (UniProt P06400),0.016,-0.011,0.034,0.003,-0.1,-0.01,-0.008,-0.026,-0.02,-0.004
RRAS2 isoform 4 (UniProt P62070),-0.016,-0.02,-0.009,-0.021,-0.015,0.011,-0.037,-0.034,-0.017,-0.049
SLC1A5 (UniProt Q15758),0.007,0.002,0.019,-0.01,-0.053,-0.006,0.012,-0.01,-0.022,-0.04

Target,log2 fold change [1],log2 fold change [2],log2 fold change [3],log2 fold change [4],log2 fold change (Nexturastat A),log2 fold change (vemurafenib),log2 fold change [5],log2 fold change [6],log2 fold change (givinostat),log2 fold change (barasertib)
RAB9A (UniProt P51151),0.036,0.033,0.017,0.018,0.017,-0.012,-0.024,0.003,0.054,-0.011
RHOXF2 (UniProt Q9BQY4),-0.03,0.034,-0.037,0.021,0.083,-0.015,0.012,-0.024,0.05,0.033
RHOA (UniProt P61586),0.015,-0.073,0.047,0.061,0.039,-0.042,0.074,0.145,-0.032,0.026
RPS18 (UniProt P62269),-0.014,0,-0.049,-0.061,0.148,-0.125,-0.04,-0.01,0.021,-0.067
RAB5C isoform 2 (UniProt P51148),0.069,-0.02,0.02,0.01,-0.029,0.015,0.008,-0.017,0.006,-0.031
RABGAP1L isoform 3 (UniProt Q5R372),0.002,0.018,0.018,-0.005,-0.058,-0.008,0.073,0.03,0.034,0.022
SH2D1B (UniProt O14796),-0.781,0.013,-0.01,-0.011,0.143,0.048,-0.135,-0.146,-0.028,–
RTN4IP1 (UniProt Q8WWV3),0.253,-0.033,0.294,0.119,-0.061,0.034,-0.041,-0.218,-0.081,0.031
RPS2 (UniProt P15880),0.006,0.009,-0.075,-0.036,0.192,-0.116,-0.099,0.084,-0.011,-0.095
SCD (UniProt O00767),-0.076,0.037,0.038,0.078,-0.121,0.022,-0.053,-0.021,-0.457 (active),0.003
SERINC1 (UniProt Q9NRX5),0.044,-0.048,0.372,-0.021,0.053,-0.083,-0.018,-0.874 (active),0.05,0.002
SETMAR (UniProt Q53H47),0.128,0.061,-0.023,-0.049,-0.041,0.018,0.021,0.01,-0.036,0.051
RPS3A (UniProt D6R9B6),-0.199,–,–,–,–,–,–,–,–,–
ROR2 (UniProt Q01974),0.022,-0.061,0.001,-0.009,-0.109,0.018,0.007,0.078,0.033,0.003
RBM22 (UniProt Q9NW64),-0.049,0.031,-0.056,-0.014,0.052,0.003,-0.004,-0.038,0.018,-0.006
